# Several values for one entry are separate records, joined by “and”; a condition that tells them apart may be missing. Equal entries are not always repeated. Inconclusive results are not listed. Some compounds were tested as several samples or in several runs, with calls that do not always agree. A number with no mark means an inactive call. Activity calls are given as the source filed them. The call rests on the fitted dose curve; in most records, active means well fitted curve in the direction sought with a large enough effect; inconclusive means small, poorly fitted or top-dose-only effect, or another doubt; inactive means no such curve, though single readings can be large; an effect the other way counts as inactive or inconclusive.
# Assays:
# HEK293 = assay: Cytotoxic Profiling of Annotated Libraries Using Quantitative High-Throughput Screening (AID 1296008); details: Five cell lines viability, CellTiter-Glo ATP luminescence, 48-72 h; max response: hits give low values; further: nearly all actives have a fitted effect of over 60% in size
# Procedure, shortened: (§1)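 Cytotoxicity was measured as CellTiter-Glo ATP luminescence, read after 10 min at room temperature. Compound treatment of the cells lasted 48 or 72 hr at 37 degrees Celsius in a qHTS format.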
# HaCat [1] = assay: as above; details: Five cell lines viability, CellTiter-Glo ATP luminescence, 48-72 h; max response: hits give low values
# Procedure, shortened: as §1
# KB-3-1 = assay: as above; details: Five cell lines viability, CellTiter-Glo ATP luminescence, 48-72 h; max response: hits give low values
# Procedure, shortened: as §1
# HACAT [2] = assay: qHTS assay to identify novel small-molecules to repurpose for Merkel cell carcinoma treatment (AID 1296009); details: MCC and control cell lines, CellTiter-Glo viability, 72 h; series mostly up to 44.8 µM; further: nearly all actives have a fitted effect of over 60% in size
# Procedure, shortened: (§2)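 After compound transfer in DMSO, plates were kept 72 hr at 37 degree celsius. Luminescent ATP signal from CellTiter-Glo served as viability measure, normalized against DMSO and no-cell controls.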
# MCC-13 = assay: as above; details: MCC and control cell lines, CellTiter-Glo viability, 72 h; series mostly up to 46 µM
# Procedure, shortened: as §2
# MKL-1 = assay: as above; details: MCC and control cell lines, CellTiter-Glo viability, 72 h; series mostly up to 46 µM
# Procedure, shortened: as §2
# MCC-26 = assay: as above; details: MCC and control cell lines, CellTiter-Glo viability, 72 h; series mostly up to 46 µM
# Procedure, shortened: as §2
# MKL-2 = assay: as above; details: MCC and control cell lines, CellTiter-Glo viability, 72 h; series mostly up to 46 µM
# Procedure, shortened: as §2
# WaGa = assay: as above; details: MCC and control cell lines, CellTiter-Glo viability, 72 h; series mostly up to 46 µM
# Procedure, shortened: as §2
# C33A = assay: Primary qHTS to identify gynecologic anti-cancer compounds using libraries of approved drugs and bioactive compounds (AID 1345084); details: Gynecologic cancer cell panel viability, ATPlite luminescence, 48 h; series mostly up to 57.5 µM; further: nearly all actives have a fitted effect of over 55% in size
# Procedure, shortened: (§3)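 Cells, 1,000 per well, were allowed to settle for 16 h at 37 C before compound addition. Five concentrations were tested for 48 h, and viability was read by ATPlite luminescence after 15 min at room temperature.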
# Es-2 = assay: as above; details: Gynecologic cancer cell panel viability, ATPlite luminescence, 48 h; series mostly up to 57.5 µM
# Procedure, shortened: as §3
# HeLa = assay: as above; details: Gynecologic cancer cell panel viability, ATPlite luminescence, 48 h; series mostly up to 57.5 µM
# Procedure, shortened: as §3
# Hek293T [3] = assay: as above; details: Gynecologic cancer cell panel viability, ATPlite luminescence, 48 h, control line for the selectivity index; series mostly up to 57.5 µM
# Procedure, shortened: as §3
# JEG-3 = assay: as above; details: Gynecologic cancer cell panel viability, ATPlite luminescence, 48 h; series mostly up to 57.5 µM
# Procedure, shortened: as §3
# CASKI = assay: as above; details: Gynecologic cancer cell panel viability, ATPlite luminescence, 48 h; series mostly up to 57.5 µM
# Procedure, shortened: as §3
# NIH3T3 [4] = assay: Cytotoxic Profiling of Annotated Libraries Using Quantitative High-Throughput Screening (AID 1296008); details: Five cell lines viability, CellTiter-Glo ATP luminescence, 48-72 h; max response: hits give low values; further: nearly all actives have a fitted effect of over 60% in size
# Procedure, shortened: as §1
# UISO = assay: qHTS assay to identify novel small-molecules to repurpose for Merkel cell carcinoma treatment (AID 1296009); details: MCC and control cell lines, CellTiter-Glo viability, 72 h; series mostly up to 46 µM; further: nearly all actives have a fitted effect of over 60% in size
# Procedure, shortened: as §2
# CAOV3 = assay: Primary qHTS to identify gynecologic anti-cancer compounds using libraries of approved drugs and bioactive compounds (AID 1345084); details: Gynecologic cancer cell panel viability, ATPlite luminescence, 48 h; series mostly up to 57.5 µM; further: nearly all actives have a fitted effect of over 55% in size
# Procedure, shortened: as §3
# NIH3T3 [5] = assay: qHTS assay to identify novel small-molecules to repurpose for Merkel cell carcinoma treatment (AID 1296009); details: MCC and control cell lines, CellTiter-Glo viability, 72 h; at 44.8 µM (top of the series) unless noted; further: nearly all actives have a fitted effect of over 60% in size
# Procedure, shortened: as §2
# HEK293T [6] = assay: as above; details: MCC and control cell lines, CellTiter-Glo viability, 72 h; at 44.8 µM (top of the series) unless noted
# Procedure, shortened: as §2
# On the % scale 0 is the no-effect control and ±100 the full control effect; potency means the concentration at half of the fitted maximal effect.
smiles,measurement,setting,value
C[C@@H]1CN(CC(=O)Nc2ccc3c(c2)Cc2cccc(-c4cc(=O)cc(N5CCOCC5)o4)c2S3)C[C@H](C)O1,Potency,HEK293,18.7 µM (active)
same,outcome,HaCat [1],inactive
same,max response,KB-3-1,-19.5%
same,Potency,HACAT [2],inactive
same,Potency,MCC-13,inactive
same,Potency,MKL-1,inactive
CN1CCC(CNc2ccc3ncc(-c4cccc(OC(F)(F)F)c4)n3n2)CC1,Potency,HEK293,23.5 µM (active)
same,Potency,HaCat [1],13.2 µM (active) and 16.4 µM (active)
same,Potency,KB-3-1,20.9 µM (active)
same,Potency,MCC-13,inactive
same,Potency,MCC-26,inactive
same,Potency,MKL-2,inactive
same,Potency,WaGa,inactive
same,Potency,C33A,inactive
same,Potency,Es-2,inactive
same,Potency,HeLa,inactive
same,Potency,Hek293T [3],inactive
same,Potency,JEG-3,inactive
Cc1cccc(C=NNc2cc(N3CCOCC3)nc(OCCc3ccccn3)n2)c1,Potency,HEK293,5.9 µM (active)
same,max response,HaCat [1],-6.14%
same,Potency,MCC-13,inactive
same,Potency,MCC-26,inactive
same,Potency,MKL-1,20.9 µM (active)
same,Potency,MKL-2,16.6 µM (active)
same,Potency,WaGa,inactive
O=C(O)C1(Cc2cccc(Nc3nccs3)n2)CCC(Oc2cccc(Cl)c2F)CC1 (stereo unspecified),Potency,HEK293,2.64 µM (active) and 1.3 µM (active)
same,Potency,HaCat [1],5.26 µM (active) and 4.61 µM (active)
same,Potency,KB-3-1,2.35 µM (active)
same,Potency,MCC-13,10.5 µM (active)
same,Potency,MCC-26,inactive
same,Potency,MKL-2,inactive
same,Potency,C33A,inactive
same,Potency,CASKI,inactive
same,Potency,Es-2,inactive
same,Potency,HeLa,6.31 µM (active)
same,Potency,Hek293T [3],inactive
same,Potency,JEG-3,inactive
CS(=O)(=O)N1CCN(Cc2cc3nc(-c4cccc5[nH]ncc45)nc(N4CCOCC4)c3s2)CC1,Potency,HEK293,372 nM (active) and 1.84 µM (active)
same,Potency,HaCat [1],0.0296 µM (active)
same,Potency,NIH3T3 [4],296 nM (active) and 1.3 µM (active)
same,Potency,MCC-13,inactive
same,Potency,UISO,1.32 µM (active)
same,Potency,HeLa,3.55 µM (active)
same,Potency,Hek293T [3],2.51 µM (active)
CN(C)CCCN=c1c2ccccc2n(C)c2[nH]c(=O)n(C)c(=O)c12,Potency,HEK293,5.26 µM (active)
same,Potency,HaCat [1],18.7 µM (active)
same,Potency,NIH3T3 [4],23.5 µM (active)
same,Potency,MKL-1,10.5 µM (active)
same,Potency,MKL-2,14.8 µM (active)
same,Potency,UISO,20.9 µM (active)
same,Potency,WaGa,7.43 µM (active)
CN(c1ncccc1CNc1nc(Nc2ccc3c(c2)CC(=O)N3)ncc1C(F)(F)F)S(C)(=O)=O,Potency,HEK293,3.72 µM (active)
same,Potency,HaCat [1],16.6 µM (active)
same,Potency,KB-3-1,7.43 µM (active)
same,Potency,MKL-1,9.35 µM (active)
same,Potency,UISO,11.8 µM (active)
same,Potency,WaGa,8.33 µM (active)
O=C(Nc1cc(C(F)(F)F)cc(C(F)(F)F)c1)c1cc(Cl)ccc1O,Potency,HEK293,590 nM (active) and 1.16 µM (active)
same,Potency,HaCat [1],2.64 µM (active) and 2.91 µM (active)
same,Potency,KB-3-1,264 nM (active) and 731 nM (active)
same,Potency,NIH3T3 [4],3.32 µM (active) and 5.8 µM (active)
same,Potency,UISO,2.35 µM (active)
same,Potency,C33A,3.16 µM (active)
same,Potency,CAOV3,8.91 µM (active)
same,Potency,CASKI,3.55 µM (active)
same,Potency,Es-2,5.01 µM (active)
same,Potency,HeLa,2.24 µM (active)
same,Potency,Hek293T [3],2.51 µM (active)
CCN1CCN(CC(=O)Nc2ccc(-c3cccc4c(=O)cc(N5CCOCC5)oc34)c3sc4ccccc4c23)CC1,Potency,HEK293,1.18 µM (active)
same,Potency,HaCat [1],0.935 µM (active)
same,Potency,NIH3T3 [4],1.05 µM (active)
O=c1[nH]nc(Sc2ncc([N+](=O)[O-])s2)n1-c1ccc2c(c1)OCCO2,Potency,HEK293,9.35 µM (active)
same,Potency,HaCat [1],18.7 µM (active)
same,Potency,NIH3T3 [4],8.33 µM (active)
same,Potency,MCC-13,11.8 µM (active)
same,Potency,MCC-26,10.5 µM (active)
same,Potency,MKL-1,3.72 µM (active)
same,Potency,MKL-2,5.26 µM (active)
same,Potency,UISO,7.43 µM (active)
same,Potency,WaGa,5.26 µM (active)
Nc1ccccc1NC(=O)c1ccc(CNC(=O)OCc2cccnc2)cc1,Potency,HEK293,7.43 µM (active) and 6.51 µM (active)
same,Potency,HaCat [1],13.2 µM (active) and 5.17 µM (active)
same,Potency,KB-3-1,9.35 µM (active) and 7.31 µM (active)
same,Potency,MKL-1,2.35 µM (active)
same,Potency,MKL-2,0.296 µM (active)
same,Potency,UISO,2.35 µM (active)
same,Potency,WaGa,0.296 µM (active)
same,Potency,C33A,17.8 µM (active)
same,Potency,CAOV3,inactive
same,Potency,CASKI,inactive
same,Potency,Es-2,11.2 µM (active)
same,Potency,HeLa,10 µM (active)
same,Potency,JEG-3,15.8 µM (active)
Cn1cncc1[C@@](N)(c1ccc(Cl)cc1)c1ccc2c(c1)c(-c1cccc(Cl)c1)cc(=O)n2C,Potency,HEK293,0.148 µM (active)
same,Potency,KB-3-1,14.8 µM (active)
same,Potency,MCC-26,inactive
same,Potency,MKL-1,4.69 µM (active)
same,Potency,MKL-2,3.72 µM (active)
same,Potency,WaGa,0.935 µM (active)
Nc1nc(NCCNc2ncc(-n3ccnc3)c(-c3ccc(Cl)cc3Cl)n2)ccc1[N+](=O)[O-],outcome,HaCat [1],inactive
same,Potency,KB-3-1,20.6 µM (active)
same,outcome,KB-3-1,inactive
same,max response,NIH3T3 [4],4.08%
same,outcome,NIH3T3 [4],inactive
same,Potency,HACAT [2],inactive
same,Potency,MCC-13,inactive
same,Potency,MCC-26,inactive
same,Potency,MKL-1,inactive
same,Potency,MKL-2,inactive
same,outcome,NIH3T3 [5],inactive
same,Potency,UISO,inactive
same,Potency,WaGa,inactive
same,Potency,CAOV3,inactive
same,Potency,CASKI,inactive
same,Potency,Es-2,inactive
same,Potency,Hek293T [3],inactive
C1Cc2[nH]nc(-c3nn[nH]n3)c2C1,max response,HaCat [1],-5.07%
same,outcome,HaCat [1],inactive
same,max response,KB-3-1,5.58%
same,outcome,KB-3-1,inactive
same,outcome,NIH3T3 [4],inactive
same,Potency,HACAT [2],inactive
same,outcome,HEK293T [6],inactive
same,Potency,MCC-13,inactive
same,Potency,MCC-26,inactive
same,Potency,MKL-1,inactive
same,Potency,MKL-2,inactive
same,outcome,NIH3T3 [5],inactive
same,Potency,UISO,inactive
same,Potency,WaGa,inactive
same,Potency,C33A,inactive
same,Potency,CASKI,inactive
same,Potency,Es-2,inactive
same,Potency,HeLa,inactive
same,Potency,Hek293T [3],inactive
same,Potency,JEG-3,inactive

# Reference: PubChem BioAssay (NCATS)
